Assay outcomes deposited in PubChem by several laboratories.
Most compounds without a hit are left out; they make up all but 4.5% or so of the library.
GDH-TPI counter: inhibits GDH-TPI coupling enzymes, artifact for Mtb FBA screen; GDH-TPI coupled enzyme counterscreen, NADH absorbance; inhibition, % at 4.8 µM; 360,000 tested, 1.2% active; AID 588335; in the data active means inhibition above about 30%;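 further: 0% = DMSO wells and 100% = wells lacking the enzyme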
PfHsp40 yeast: restores yeast growth despite PfHsp40 toxicity. S. cerevisiae expressing PfHsp40, growth rescue, ATP luminescence. growth rescue, % at 12.5 µM. 340,000 tested, 0.68% active. AID 504582; in the data active means growth rescue above about 28%, passing the limit was not always enough; inconclusive means no clear call, values can overlap the other calls;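 further: yeast W303a lacking pdr1 and pdr3 grown in galactose medium; growth measured after three days at 30 °C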
PrPC TRFRET: inhibitors of human cell surface prion protein PrPC | P04156 | AID 720596 | inhibition, % at 13.8 µM | 370,000 tested, 0.43% active | TR-FRET read-out; in the data active means inhibition above about 24%; further: 0% = median of the test wells and 100% = reference compound wells
Mtb FBA inh: Mtb fructose-bisphosphate aldolase inhibition | P9WQA3 | purified M. tuberculosis FBA, fluorescence read-out | 360,000 tested, 2.3% active | inhibition, % at 1 µM; in the data active means inhibition above about 27%;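 further: 0% = vehicle and 100% = reference inhibitor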
Target sequence (P9WQA3 whole entry, looked up): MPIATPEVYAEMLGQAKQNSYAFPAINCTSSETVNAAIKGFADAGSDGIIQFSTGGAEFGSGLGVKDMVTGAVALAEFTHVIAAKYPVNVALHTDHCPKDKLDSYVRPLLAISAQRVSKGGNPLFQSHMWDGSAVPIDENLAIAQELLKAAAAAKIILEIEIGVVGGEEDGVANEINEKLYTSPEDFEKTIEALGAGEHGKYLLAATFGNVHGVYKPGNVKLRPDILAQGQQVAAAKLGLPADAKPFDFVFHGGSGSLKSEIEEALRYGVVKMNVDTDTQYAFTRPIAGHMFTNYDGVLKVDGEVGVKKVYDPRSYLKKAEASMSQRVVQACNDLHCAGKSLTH
BJeLR lethal: kills HRASV12-expressing BJeLR cells; BJeLR (HRASV12) viability, CellTiter-Glo ATP luminescence, 48 h; inhibition, % (no concentration beside the values); 300,000 tested, 0.17% active; AID 1554; in the data active means inhibition above about 50%; inconclusive means no clear call, values can overlap the other calls
PrP UTR inh: suppresses PrP 5' UTR mRNA reporter expression | cell-based PrP 5' UTR mRNA reporter, plate reader | inhibition, % (test concentration not listed) | 340,000 tested, 0.35% active; in the data active means inhibition above about 52%; further: 0 = median of the neutral control wells
* = called active by the depositor; ? = inconclusive; / = no result given; + = active, no number.

SMILES | GDH-TPI counter | PfHsp40 yeast | PrPC TRFRET | Mtb FBA inh | BJeLR lethal | PrP UTR inh
O=C(c1cccc(OCc2ccccc2)c1)N1CCOCC1 | -0.5 | -0.7 | / | 2.0 | 0.7 | -18.4
COC(=O)[C@]1(C#N)CC(=O)N(c2ccccc2)[C@@H]1c1ccccc1 | / | / | 2.6 | / | / | /
O=C1Nc2ccccc2C12Nc1ccccc1-c1nc3ccccc3n12 (centres undefined) | 7.5 | 1.5 | -8.2 | 4.2 | -2.7 | -14.7
COc1ccc(-c2oc3c(OC)c(OC)c(OC)c(O)c3c(=O)c2OC)cc1OC | 13.2 | 71.2* | -3.0 | -2.4 | -5.7 | -6.0
CCN(C(=O)CSc1nncn1-c1ccccc1)c1c(N)n(Cc2ccccc2)c(=O)[nH]c1=O | 0.0 | 26.7* | -2.2 | -0.1 | 9.4 | -27.3
Cn1c(=O)c2cc(NC(=O)NCCc3cccs3)ccc2n1Cc1ccccc1 | 13.7 | / | 1.1 | 140.7* | / | /
CCOC(=O)c1ccc(-c2ccc(/C=N/NC(=O)CN(c3ccccc3Br)S(C)(=O)=O)o2)cc1 | 32.5* | -1.5 | -3.7 | 5.6 | -4.2 | -25.9
C/C(=N\Nc1ccc(C(=O)O)cc1)c1ccc2c(c1)Nc1ccccc1S2 | 15.9 | 207.3* | 2.5 | 0.2 | 0.2 | -20.4
N#Cc1nc(-c2ccc(Cl)cc2)oc1NCc1ccco1 | 7.1 | -0.2 | 13.2 | 174.8* | -8.5 | -60.4
COC(=O)[C@]12C[C@H](CC(=O)NCC34CC5CC(CC(C5)C3)C4)C(=O)N(CCc3ccc(OC)c(OC)c3)C1=C[C@H](C(C)(C)C)O[C@@H]2C | / | / | 0.4 | / | / | /
CCN(CC)CCCNC(=O)c1cn(CC)c2cc(N3CCN(C(=O)c4ccco4)CC3)c(F)cc2c1=O | 19.8 | 0.2 | 3.1 | 54.2* | -6.3 | -2.7
O[C@@H]1[C@@H](O)[C@H](n2c3ccc(Cl)cc3c3ccc4c5cc(Cl)ccc5[nH]c4c32)OC[C@H]1O | / | / | 13.6 | / | / | /
CCOc1ccccc1-c1cnc(NC)cn1 | 19.0 | / | 9.8 | + | / | /
O=C(N/N=C/c1ccc2c(c1)OCO2)c1ccc2ccccc2n1 | 32.2* | -0.1 | 4.6 | 0.1 | -1.9 | -12.7
O=C(N/N=C/c1cc(Br)cc(Cl)c1O)c1ccc2c(c1)OCO2 | 8.4 | 257.3* | 7.9 | 9.3 | 5.5 | 12.9
Cc1nc2ccc(S(=O)(=O)NCC(=O)N(C)Cc3ccccc3Cl)cc2s1 | / | / | 4.0 | / | / | /
N#C/C(=C\c1ccncc1)c1nc2ccccc2o1 | 6.1 | / | 0.7 | 10.3 | -0.5 | /
C=CCc1c(O)c(CC)cc2c(C)cc(=O)oc12 | 10.6 | 3.1 | 4.9 | + | -10.3 | -0.4
O=c1[nH]c(=S)n(Cc2ccc(F)cc2)c(O)c1C=NCCCn1ccnc1 | 31.0* | -0.9 | -7.1 | -1.6 | 1.4 | -19.2
CCn1c(=O)c(C(=O)NNC(=O)c2ccccc2F)c(O)c2ccccc21 | 11.8 | 1.3 | 0.2 | -2.9 | -6.2 | -6.1
O=C(N/C(=C/c1cccs1)c1nc2ccccc2[nH]1)c1ccccc1 | 32.8* | -0.8 | -1.7 | -1.1 | -22.5 | -23.4
CCC(=O)Nc1ccc(C(=O)NNC(=O)c2ccc([N+](=O)[O-])cc2)cc1 | 2.5 | -0.4 | -16.0 | -0.4 | -9.8 | -27.3
Cc1ccccc1NCC(=O)N=Nc1c(O)[nH]c2ccc([N+](=O)[O-])cc12 | 36.2* | 0.8 | -28.4 | -2.5 | -7.3 | -15.6
Cc1ccn2c(C(=O)N/N=C\c3ccccc3[N+](=O)[O-])c(C)nc2c1 | 44.4* | 0.0 | -29.4 | 8.8 | -0.5 | -2.5
[O-][n+]1cccc2c(Br)cc(Br)c(O)c21 | 11.9 | 310.1* | -5.8 | 2.2 | 4.1 | -19.0
SMILES | GDH-TPI counter | PfHsp40 yeast | PrPC TRFRET | Mtb FBA inh | BJeLR lethal | PrP UTR inh
c1cc(-c2ccc(N3CCOCC3)cc2)n2ccnc2c1 | 16.8 | / | -15.2 | + | / | /
CC(COc1cccc(Cl)c1)CN1CCC(C(O)(c2ccccc2)c2ccccc2)CC1 (centres undefined) | / | / | -1.8 | / | / | /
CCOC(=O)C(=CNc1cc(C)ccc1C)C(=O)OCC | 34.3* | -0.8 | 6.9 | -2.3 | 5.8 | -13.9
CCN(CC)S(=O)(=O)c1cccc(-c2cn3cc(C)ccc3n2)c1 | -1.9 | -0.4 | 11.1 | 7.4 | -3.7 | -38.3
COC(=O)[C@]12C[C@H](CC(=O)NCc3cccc4ccccc34)C(=O)N(Cc3ccco3)C1=C[C@H](C(C)C)O[C@@H]2C1CC1 | / | / | 7.1 | / | / | /
COc1ccc(-n2nc(C#N)c(Cl)cc2=O)cc1 | 11.4 | 189.7* | -58.7 | -0.4 | / | -22.9
O=C(Nc1ccc2nc(-c3cccs3)[nH]c2c1)c1ccco1 | 36.0* | -0.3 | -7.0 | 9.3 | 4.8 | -62.4
COCCNC(=S)N1CCC(C(=O)c2ccc(Cl)cc2)CC1 | 6.2 | / | 3.0 | -3.5 | / | /
CCn1c(N)c(C(=O)N2CCOCC2)sc1=S | 30.7* | -0.3 | 0.6 | 4.1 | -5.0 | -0.5
COC(=O)c1c(N)sc(C(C)=O)c1C | 43.8* | 1.0 | 3.9 | 1.3 | 0.6 | 5.5
CC(C)(C)c1ccc(C(=O)CC(Sc2ccc(Cl)cc2)C(=O)O)cc1 (centres undefined) | -4.9 | 75.1* | 0.5 | -0.9 | 4.0 | -28.6
COc1cc(/C=N/NC(=S)Nc2cccc(C(=O)O)c2)cc(OC)c1OC | 41.3* | 0.6 | -8.9 | -1.2 | 9.9 | -12.0
COC(=O)[C@]12C[C@H](CC(=O)N3CCN(C(=O)C4CC4)CC3)C(=O)N(CCC3=CCCCC3)C1=C[C@H](C1CCCC1)O[C@@H]2C | / | / | -4.7 | / | / | /
C=CCNc1nc(N)c(C(=C(C#N)C#N)c2ccc(Br)cc2)s1 | 13.5 | -1.3 | -0.8 | 125.9* | -8.9 | -4.4
CN(C)c1ccc(/C=N/n2c(COc3ccccc3)n[nH]c2=S)cc1 | 34.6* | -1.1 | 7.2 | 0.3 | -1.2 | -4.7
CC(N=Cc1c(O)n(C2CC2)c(=S)[nH]c1=O)c1ccccc1 (centres undefined) | 34.5* | 0.3 | -0.5 | -2.8 | 8.9 | -17.6
O=C(COc1ccc([N+](=O)[O-])cc1)Nc1nnc(-c2cccnc2)s1 | 35.1* | -2.7 | -0.2 | -2.0 | 11.3 | -14.5
O=C(O)c1ccccc1Nc1ccccc1C(=O)O | 18.6 | 0.1 | -1.4 | 1.9 | 6.0 | -21.4
O=C(NCCCn1ccnc1)c1cc2ccccc2oc1=O | 11.5 | 1.1 | -5.7 | 7.1 | 1.4 | -9.7
COC(=O)[C@]12C=CCN1[C@H](c1ccccc1)c1c(c3ccccc3n1S(=O)(=O)c1ccc(C)cc1)C2 | / | / | 8.1 | / | / | /
O=C(COC(=O)c1cccc(Br)c1)NCCC1=CCCCC1 | -0.9 | -0.8 | 1.1 | 1.9 | -3.7 | -11.4
O=C(N/N=C/c1cccn1-c1ccc([N+](=O)[O-])cc1)c1cccnc1 | 53.1* | -3.2 | -12.4 | -7.7 | -3.7 | -25.5
COCCn1c(=S)[nH]c2cc(C(=O)N3CCc4ccccc4C3)ccc2c1=O | -1.9 | -2.6 | 3.4 | 0.6 | 1.7 | -0.3
O=S1(=O)c2c(NCc3ccco3)cccc2Oc2ccccc2CN1Cc1cn(Cc2ccc(C(F)(F)F)cc2)nn1 | / | / | -3.6 | / | / | /
NC(=O)c1ccsc1NC(=O)COC(=O)c1ccccc1F | 1.4 | -0.2 | -4.8 | 2.0 | / | -9.8
